Laboratory results as given in PubChem BioAssay (NCI).
This is part of a sample that, as a whole, favours compounds with a hit. Of some 83,000 tested, about 20% had one in any assay.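 Interpretation: 100, growth as untreated; towards 0, rising growth inhibition; 0, no net growth; 0 to -100, cell death. Compounds scoring below 10 were considered active.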 Activity calls are given as the source filed them.

Each compound was assayed on MOLT-4 leukemia (assay: NCI-60 one-dose screen, 48 h (100 = growth as untreated, 0 = no growth, -100 = all killed)). Conditions: 10 µM unless noted.
Protocol: Growth inhibition of the MOLT-4 human tumor cell line is measured as a screen for anti-cancer activity. Cells are grown in 96 well plates and exposed to the test compound for 48 hours. Compounds are tested at a single concentration, which is 10^-5 M for most compounds. The reported endpoint is percent growth (GI% or GIPRCNT), where numbers from 0 - 100% represent growth inhibition, and numbers from -100% - 0 represent cell death. For example, a value of 40 represents 60% growth inhibition. A value of 0 means no net growth occurred over the course of the experiment. A value of -40 indicates 40% of cells at the beginning of the experiment died by the end of the experiment. A value of -100 means all cells are dead at the end of the experiment.
NCI-60 Human Tumor Cell Lines Screen was performed using the standard one-dose NCI protocol, which is described in more detail at https://dtp.cancer.gov/discovery_development/nci-60/default.htm.
Compounds with GIPRCNT values below 10 were considered active. Activity score was based on GIPRCNT using the following formula: […]
Score is 0 for GIPRCNT values of 100 or above, 50 for GIPRCNT values of 0, and 100 for GIPRCNT values of -100.
`NC(=O)CN1C(=O)c2ccccc2C1=O` was tested, and the growth was 99.1% (inactive). For `O=c1[nH]c(-c2cccc(F)c2)cc2cc(F)ccc12`, the growth was 21.9% (inactive). With `Nc1c(C(=O)Nc2ccccc2)sc2nc3c(cc12)CN(C(=O)OCc1ccccc1)CC3` the growth was 37.8% (inactive). `COc1cc(N=Nc2cc(S(=O)(=O)O)cc3cc(S(=O)(=O)O)cc(O)c23)c(C)cc1N=Nc1c(S(=O)(=O)O)cc2cc(Nc3ccccc3)ccc2c1O` was tested, and the growth was 86.8% (inactive). With `NC(N)=NC(N)=Nc1cc2ccccc2c2ccccc12` the growth was 9.61% (active). In the case of `Nc1cc(N)c(S(=O)(=O)O)cc1N=Nc1cc([N+](=O)[O-])ccc1O`, the growth is reported as 90.5% (inactive). In the case of `Cc1nn(-c2ccc(-c3ccc(OC(F)(F)F)cc3)cc2)c2nc(-c3ccccc3)nc(N)c12`, the growth is reported as 82.4% (inactive). In the case of `COc1cc(-c2csc(NC(=O)Nc3cc(Cl)cc(Cl)c3)n2)cc(OC)c1OC`, the growth is reported as 16.3% (inactive). In the case of `CCCCc1n(Cc2ccc3ccccc3c2)c2ccccc2[n+]1Cc1ccc2ccccc2c1`, the growth is reported as -60.9% (active). In the case of `C=C(C)[C@@H]1CC[C@]2(C(=O)n3ccnc3)CC[C@]3(C)[C@H](CC[C@@H]4[C@@]5(C)CCCNC(C)(C)[C@@H]5CC[C@]43C)[C@@H]12`, the growth is reported as -15.9% (active). For `O=c1[nH]nc(-c2ccccc2)c2sc(NC(=S)Nc3ccc(Cl)cc3)nc12`, the growth was 79.6% (inactive). With `CCCCc1ccc(N=Nc2ccc(OCC[N+](C)(C)C)cc2)cc1` the growth was 57.2% (inactive). For `CCOC(=O)CC[C@H](NC(=O)c1ccc(NC)c2ccccc12)C(=O)OCC`, the growth was 98.6% (inactive). For `COc1ccc2[nH]c(=O)c(/C=C/C(=O)/C=C/c3ccc(O)c(OC)c3)cc2c1`, the growth was 21% (inactive). `O=C1NN(c2ccccc2)C(c2ccc3c(c2)OCO3)N2CCC[C@@H]12` (stereo not given in full) was tested, and the growth was 102% (inactive). `COC(=O)c1cncc(C(=O)Nc2ccc(-n3cnc4ccccc43)cc2)c1` was tested, and the growth was 90.2% (inactive). With `[2H]c1cc2c(c([2H])c1F)/C(=C/c1[nH]c(C)c(C(=O)NCCN(CC)CC)c1C)C(=O)N2` the growth was 20.3% (inactive). With `CCc1n(Cc2ccc3ccccc3c2)c2ccccc2[n+]1Cc1ccc2ccccc2c1` the growth was 73.4% (inactive). For `CN(C)CSc1nc2ccccc2s1`, the growth was 99.7% (inactive). `C=C(C)[C@@H]1CCC=C2CC[C@]3(C)[C@H](CC[C@@H]4[C@@]5(C)CCCNC(C)(C)[C@@H]5CC[C@]43C)[C@H]21` was tested, and the growth was 0.148% (active). With `O=CN1N=C(c2ccc3c(c2)OCO3)CC1c1cccc(Nc2ccnc3cc(C(F)(F)F)ccc23)c1` (stereo not given) the growth was 53.4% (inactive). With `Cc1nccc2c3ccc(OCc4cn(-c5ccccc5)nn4)cc3n(CCCc3ccccc3)c12` the growth was 35.3% (inactive). With `COc1ccc([C@H]2[C@@H](F)C(=O)N2c2cc(OC)c(OC)c(OC)c2)cc1F` the growth was 19.7% (inactive). With `Cc1[nH]c2ncnc(Oc3ccc(NC(=O)Nc4ccc(Cl)c(C(F)(F)F)c4)cc3)c2c1C` the growth was 27.4% (inactive). `CN1CCN(S(=O)(=O)O[C@@H]2C(=O)N(c3cc4c5ccccc5ccc4c4ccccc34)[C@H]2c2ccc(F)cn2)CC1` was tested, and the growth was 66.6% (inactive). For `O=C(/C(=C/c1ccc([N+](=O)[O-])cc1)SCc1ccc(Cl)cc1)c1ccc(F)cc1`, the growth was 7.69% (active). In the case of `c1ccc(-c2n(Cc3ccc4ccccc4n3)cc[n+]2Cc2ccc3ccccc3n2)cc1`, the growth is reported as 37.9% (inactive). For `CSc1nc(-c2ccco2)c2c(N)[nH]nc2n1`, the growth was 82.7% (inactive). With `COc1ccc(Nc2nc(SCC(C)C)nc(-c3ccc(F)cc3)c2C#N)cc1` the growth was 57.2% (inactive). `COc1cc(C(C)c2ccc3c(ccn3C)c2)cc(OC)c1OC` (stereo not given) was tested, and the growth was 12.6% (inactive). `C=C1C(=O)O[C@H]2[C@H]1CC/C(COC(=O)CCCCCCCCC(=O)OC/C1=C/CC[C@@]3(C)O[C@H]3[C@H]3OC(=O)C(=C)[C@@H]3CC1)=C\CC[C@@]1(C)O[C@@H]21` was tested, and the growth was 3.83% (active). In the case of `CC1(C)CC[C@]2(c3nnc(-c4ccncc4)o3)CC[C@]3(C)C(=CC[C@@H]4[C@@]5(C)CCC(=O)C(C)(C)[C@@H]5CC[C@]43C)[C@@H]2C1`, the growth is reported as 52% (inactive). `CCCCN(CCCC)CC(CN(CC)CC)OC(=O)Nc1ccccc1` (stereo not given) was tested, and the growth was 80.8% (inactive). For `Cc1cc(Nc2nc(SCc3ccc(C(=O)Nc4ccc(F)cc4N)cc3)nn3cccc23)n[nH]1`, the growth was 6.29% (active). In the case of `COC(=O)[C@]1(C)CCC[C@]2(C)[C@H]3C[C@H]4C(C(C)C)=C[C@]3(CC[C@H]21)[C@@H]1C(=O)N(CCC#N)C(=O)[C@@H]14`, the growth is reported as 38.2% (inactive). For `[2H]c1nc(Nc2ncc3cc(C(=O)N(C)C)n(C4CCCC4)c3n2)c([2H])c([2H])c1N1C([2H])([2H])C([2H])([2H])NC([2H])([2H])C1([2H])[2H]`, the growth was 5.14% (active). In the case of `OCCNc1nc(NCCO)nc(Nc2ccc(C3=NN(c4cc(Cl)cc(Cl)c4)C(c4ccc(C(F)(F)F)cc4)C3)cc2)n1` (stereo not given), the growth is reported as 7.9% (active). `O=C(Nc1nc(-c2ccccc2Cl)cs1)c1cc(-c2ccc(Br)cc2)nc2ccccc12` was tested, and the growth was 37.2% (inactive). `Cc1cccc(C)c1Nc1nnc(-c2ccc(F)cc2)o1` was tested, and the growth was 110% (inactive). In the case of `COc1ccc(Nc2cc(NC(=O)CNc3cc(OC)c(Cl)c(OC)c3Cl)ncn2)cc1`, the growth is reported as 52.2% (inactive).
